We go through 80 compounds from PubChem BioAssay AID677 (Vanderbilt High Throughput Screening Facility, 2007).

About 720 (42%) of roughly 1,700 compounds were called active.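 The calls were made as follows: active = calcium response below the same-plate mean of wells given acetylcholine alone at its 80%-effect dose, minus 3 SD; inactive = the rest.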 The set was probably picked from earlier hits. The list is a sample of the results.

The target in this experiment is Muscarinic acetylcholine receptor M1 (Rattus norvegicus) (UniProt P08482). In words: rat M1 muscarinic receptor antagonists, confirmation, CHO cells, Fluo-4 calcium, duplicate (AID 677).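 Also: raw fluorescence intensity difference in arbitrary instrument units and not normalized.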 As to conditions: ACh EC80 antagonism, at 10 µM, stronger effect = lower value.
Muscarinic acetylcholine receptor M1 (Rattus norvegicus), sequence (P08482 whole entry, looked up): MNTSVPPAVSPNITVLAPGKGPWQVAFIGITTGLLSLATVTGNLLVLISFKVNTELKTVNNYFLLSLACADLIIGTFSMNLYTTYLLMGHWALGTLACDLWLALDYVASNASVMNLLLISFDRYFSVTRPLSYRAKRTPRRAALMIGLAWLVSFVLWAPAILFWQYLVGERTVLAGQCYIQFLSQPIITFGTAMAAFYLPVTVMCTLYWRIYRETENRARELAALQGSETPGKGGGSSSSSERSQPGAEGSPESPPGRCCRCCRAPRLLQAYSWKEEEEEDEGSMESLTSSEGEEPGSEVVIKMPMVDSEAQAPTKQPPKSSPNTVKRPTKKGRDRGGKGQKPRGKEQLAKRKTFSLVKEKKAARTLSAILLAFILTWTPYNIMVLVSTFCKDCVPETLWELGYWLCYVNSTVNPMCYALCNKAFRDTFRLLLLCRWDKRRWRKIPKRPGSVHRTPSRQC
Regarding `O=C(Cc1cccs1)N1CCCC(c2nc(-c3ccc(S(=O)(=O)N4CCCC4)cc3)no2)C1` (stereo not given), the calcium response (max-min fluorescence) was 457 (active).

`COc1ccc(-c2noc(CN(C)S(=O)(=O)c3ccc(C)cc3)n2)cc1`: the calcium response (max-min fluorescence) is 520 (inactive). As for `O=C(C(NS(=O)(=O)c1cccc2nsnc12)c1ccccc1)N1CCN(c2ccccn2)CC1` (stereo not given), the calcium response (max-min fluorescence) is 430 (active). On to `O=C(NCCCN1CCCCCC1)C1CC(=O)N(C2CCCC2)C1` (stereo not given), for which the calcium response (max-min fluorescence) is 430 (active). For `CCCCN(C)C(=O)c1ccc2c(c1)N(CC)C(=O)c1ccccc1S2(=O)=O`, the calcium response (max-min fluorescence) is 320 (active). As for `Cc1ccsc1-c1nc(CSCC(=O)NCCN2CCCC2)c(C)o1`, the calcium response (max-min fluorescence) is 379 (active).

On to `O=C(CCN1C(=O)COc2ccccc21)NCCCN1CCN(c2ccc(F)cc2)CC1`, for which the calcium response (max-min fluorescence) is 484 (inactive).

For `Cc1cccc(N2CCN(Cc3c(C)n(C)n(-c4ccccc4)c3=O)CC2)c1C`, the calcium response (max-min fluorescence) was 413 (active). Under `COc1ccc(CCn2c(=N)c(C(=O)NCc3ccco3)cc3c(=O)n4cccc(C)c4nc32)cc1` stands 489 (inactive); under `Cc1ccc(-c2noc(CCC(=O)Nc3ccccc3N3CCN(C)CC3)n2)cc1`, 535 (active).

On to `C=CCSc1nc2ccccc2[nH]1`, for which the calcium response (max-min fluorescence) is 649 (inactive).

Take `CN1CCN(c2ccc(NC(=O)COc3ccc(Cl)cc3Cl)cc2)CC1`: the calcium response (max-min fluorescence) was 339 (active). On to `COCCn1c(SCC(=O)Nc2cc(Cl)ccc2OC)nc2c(c1=O)SC(C)C2` (stereo not given), for which the calcium response (max-min fluorescence) was 596 (inactive). On to `O=S(=O)(CCc1nc2ccccc2o1)c1ccc(Cl)cc1`, for which the calcium response (max-min fluorescence) is 608 (inactive). `CCOC(=O)c1c(NC(=O)CSc2nnc(CN3CCOCC3)n2C)sc2c1CCCC2`: the calcium response (max-min fluorescence) was 535 (inactive).

`CCn1c(=O)cc(OCC(=O)NCCCN2CCN(c3cccc(Cl)c3)CC2)c2ccccc21`: the calcium response (max-min fluorescence) was 499 (active). With `CN1CCN(CC(=O)Nc2sc3c(c2C#N)CCC(C(C)(C)C)C3)CC1` (stereo not given), the calcium response (max-min fluorescence) is 551 (inactive).

As to `CCN1CCN(c2c(Cl)cccc2NC(=O)c2ccc(Br)o2)CC1`, the calcium response (max-min fluorescence) was 179 (active). Under `COc1cccc2sc(Nc3nc(C)c(C(C)=O)s3)nc12` stands 507 (inactive). On to `Cc1nc2c(-c3ccc(F)cc3)c(C)nn2c(C)c1CCC(=O)N1CCN(c2ccccn2)CC1`, for which the calcium response (max-min fluorescence) is 512 (active). For the compound `O=C(c1ccco1)N1CCN=C1SCc1cccc(Cl)c1`, the calcium response (max-min fluorescence) is 602 (inactive). Regarding `Cc1ccccc1C(OCC(O)CN1CCCCC1CCO)c1ccccc1` (stereo not given), the calcium response (max-min fluorescence) was 337 (active). As for `C=CCn1c(=S)[nH]c2nc3c(cc2c1=O)COC(C)(C)C3`, the calcium response (max-min fluorescence) is 521 (inactive). Consider `CCOC(=O)Nc1ccc2c(c1)N(C(=O)CN1CCN3CCCC3C1)c1ccccc1CC2` (stereo not given), for which the calcium response (max-min fluorescence) was 476 (active). Regarding `Cc1c(C)c2cc3c4c(oc3c(C)c2oc1=O)CCCC4`, the calcium response (max-min fluorescence) is 548 (inactive). Turning to `CCn1c(=N)n(CC(=O)c2cccc(OC)c2)c2ccccc21`, the calcium response (max-min fluorescence) was 447 (active). The same measure for `O=C(C(c1ccccc1)c1ccccc1)N1CCN(CC(O)COc2ccccc2)CC1` (stereo not given): 490 (active); for `COc1ccc(-c2nnn(Cc3nc(N)nc(N4CCCCC4)n3)n2)cc1`: 539 (inactive).

Take `CCCCCOC(=O)NCCOC(=O)Nc1ccc(C(=O)OCC)cc1`: the calcium response (max-min fluorescence) was 655 (inactive). Turning to `CC(C)(C)n1nnnc1C(c1cccs1)N(Cc1cccnc1)CC1CCCO1` (stereo not given), the calcium response (max-min fluorescence) is 380 (active). Consider `COc1ccccc1OCCOc1ccc(/C=N/n2cnnc2)cc1`, for which the calcium response (max-min fluorescence) was 587 (inactive).

As for `N#CC(C(=O)c1ccc(S(=O)(=O)N2CCCCCC2)cc1)c1nc2ccccc2[nH]1` (stereo not given), the calcium response (max-min fluorescence) was 689 (inactive). Regarding `COC(=O)c1ccc(NC(=O)CN(c2ccc(C)cc2)S(=O)(=O)c2c(C)n[nH]c2C)cc1`, the calcium response (max-min fluorescence) is 538 (inactive). Under `CCOC(=O)N1CCN(C(=O)C2CCCN(c3ncnc4c3sc3cccc(F)c34)C2)CC1` (stereo not given) stands 126 (active). For `CCOC(=O)c1c(-c2ccc(C)cc2C)csc1NC(=O)CSc1nnnn1C`, the calcium response (max-min fluorescence) was 519 (inactive). The same measure for `O=C(Nc1ccncc1)c1c(F)cccc1F`: 653 (inactive); for `CCOC(=O)C1=C(CC)Nc2ccccc2N=C1NC(=O)c1cccc(S(=O)(=O)N2CCCC2)c1`: 466 (active); for `CCC(=O)c1ccc(OCC(O)CN2CCN(c3cccc(C(F)(F)F)c3)CC2)cc1` (stereo not given): 531 (inactive). The same measure for `CC1=Nn2c(nnc2-c2ccccc2)SC1`: 675 (inactive); for `COC(CCN(C)C)(c1ccccc1)c1ccccc1`: 226 (active). For the compound `CCOC(=O)c1[nH]c2ccc(OC)cc2c1NC(=O)CCN1CCN(Cc2ccccc2)CC1`, the calcium response (max-min fluorescence) is 218 (active). Turning to `CCOC(=O)N1CCN(S(=O)(=O)c2cc(Br)cc3c2N(C(=O)C2CC2)CC3)CC1`, the calcium response (max-min fluorescence) is 646 (inactive). Turning to `O=C(NC1=NCCS1)c1ccc(Cl)s1`, the calcium response (max-min fluorescence) is 680 (inactive). For the compound `Cn1c(CCN2CCCCCC2)nc2cc(NC(=O)Nc3ccccc3)ccc21`, the calcium response (max-min fluorescence) is 252 (active). For `CCOC(=O)N1CCN(C(=O)C2CCN(c3ncnc4c3sc3cccc(F)c34)CC2)CC1`, the calcium response (max-min fluorescence) is 468 (active). Under `CCC(C)(NC(=O)c1ccccn1)C(=O)NC1CCCCC1` (stereo not given) stands 623 (inactive).

For `Cc1ccc(-c2csc3nnc(SCC(=O)NCc4ccco4)n23)cc1`, the calcium response (max-min fluorescence) is 620 (inactive). As to `Cc1nc2ccccc2c2oc(C(=O)NCCCN3CCC(C)CC3)cc12`, the calcium response (max-min fluorescence) is 498 (active). Take `C=C(C)Cn1c(N2CCCC2)nc2c1c(=O)[nH]c(=O)n2C`: the calcium response (max-min fluorescence) was 505 (inactive).

With `COCCN(C(=O)CCC(=O)Nc1ccccn1)C(C(=O)NCCC(C)C)c1ccc(OC)cc1` (stereo not given), the calcium response (max-min fluorescence) was 575 (inactive).

With `O=C(NCC(F)(F)F)Nc1nnc(C(F)(F)F)s1`, the calcium response (max-min fluorescence) was 552 (inactive). With `COc1cccc(OCCOc2cccc(/C=N/n3cnnc3)c2)c1`, the calcium response (max-min fluorescence) was 588 (inactive). As to `O=S(=O)(c1ccc(OCC(O)CN2CCN(c3ccccc3Cl)CC2)cc1)N1CCOCC1` (stereo not given), the calcium response (max-min fluorescence) was 515 (active).

On to `CC1(C)Cc2c(sc3nc4n(c(=N)c23)CCCCC4)CO1`, for which the calcium response (max-min fluorescence) was 398 (inactive). As for `O=C(c1ccc(S(=O)(=O)N2CCOCC2)cc1)N1CCN(c2ccccc2)CC1`, the calcium response (max-min fluorescence) is 556 (inactive). Regarding `Cc1cc(C)n(-c2nc(SCC(=O)N3CCCC3)c3c4c(sc3n2)CCCC4)n1`, the calcium response (max-min fluorescence) was 466 (inactive). The same measure for `CN(C)CCOC(=O)C(c1ccccc1)C1(O)CCCC1` (stereo not given): 17.7 (active); for `O=C(CCCN1C(=O)CSc2ncccc21)N1CCN(c2cccc(C(F)(F)F)c2)CC1`: 462 (active). Take `COc1cc(Cl)c(C)cc1NC(=O)CSc1nnc(-c2ccco2)n1CC(C)C`: the calcium response (max-min fluorescence) was 533 (inactive).

As for `CSc1nnc2c(n1)OC(c1ccsc1)N(C(C)=O)c1ccccc1-2` (stereo not given), the calcium response (max-min fluorescence) was 250 (active). On to `CCCCOc1ccc(C(C)(O)CCN2CCOCC2)cc1` (stereo not given), for which the calcium response (max-min fluorescence) was 448 (active).

Consider `c1ccc(-c2cc(-c3nnc4sc(-c5ccccn5)nn34)[nH]n2)cc1`, for which the calcium response (max-min fluorescence) was 437 (active).

For `COc1ccc(S(=O)(=O)Nc2ccc3c(c2)OCO3)cc1Cl`, the calcium response (max-min fluorescence) is 516 (inactive).

As for `CCC1(C)Cc2c(sc3nc4n(c(=O)c23)CCCS4)CO1` (stereo not given), the calcium response (max-min fluorescence) is 471 (inactive).

As for `O=C(c1ccc(-n2cnnn2)cc1)N1CCN(C(c2ccccc2)c2ccccc2)CC1`, the calcium response (max-min fluorescence) was 100 (active).

As to `CC12CN(Cc3ccccc3)CC(C)(CN(Cc3ccccc3)C1)C2=NO`, the calcium response (max-min fluorescence) was 113 (active).

On to `CC1CCCC(C)N1CCCNC(=O)c1cc2c(=O)n(C)c3ccccc3c2n1C` (stereo not given), for which the calcium response (max-min fluorescence) was 487 (inactive).

On to `CCC(C(=O)OCCN(CC)CC)c1ccccc1` (stereo not given), for which the calcium response (max-min fluorescence) is 24 (active). On to `CCOC(=O)N1CCN(CC(=O)Nc2cc(C)nn2-c2nc3ccccc3s2)CC1`, for which the calcium response (max-min fluorescence) is 645 (inactive).

For the compound `CCOC(=O)C1CCN(Cc2coc3ccc(Cl)cc3c2=O)CC1`, the calcium response (max-min fluorescence) is 351 (active). Under `CCCCN(CCCC)C(=O)CCS(=O)(=O)c1ccc2c(c1)n(C)c(=O)c(=O)n2C` stands 581 (inactive). On to `CCC/C(O)=C1\C(=O)CC(C)(C)CC1=Nc1ccccc1OC`, for which the calcium response (max-min fluorescence) is 647 (inactive). Take `CN(C)[C@@H]1C(=O)C(C(N)=O)=C(O)[C@@]2(O)C(=O)C3=C(O)c4c(O)ccc(Cl)c4[C@@H](O)[C@H]3C[C@@H]12`: the calcium response (max-min fluorescence) is 610 (inactive). On to `CCN1C(=O)/C(=C2\SC(N3CCCCC3)=NC2=O)c2ccccc21`, for which the calcium response (max-min fluorescence) is 460 (inactive). Turning to `CCN(CCCCOC(=O)c1ccc(OC)c(OC)c1)C(C)Cc1ccc(OC)cc1` (stereo not given), the calcium response (max-min fluorescence) is 18.8 (active).

Regarding `COc1cc(OC)c(C(=O)NC2CC(C)(C)NC(C)(C)C2)cc1OC`, the calcium response (max-min fluorescence) is 510 (inactive). The same measure for `CC1(C)CN=C(N2CCN(c3ncnc4sc5c(c34)CCCC5)CC2)S1`: 344 (active); for `CCOc1ccccc1C(=O)NCCCn1ccnc1`: 665 (inactive).

Take `O=C1NC(Nc2nc3ccccc3s2)(C(F)(F)F)C(=O)N1C1CCCCC1` (stereo not given): the calcium response (max-min fluorescence) was 339 (active). `COC(=O)c1ccc(C2C3=C(Nc4nnnn42)c2ccccc2OC3)cc1` (stereo not given): the calcium response (max-min fluorescence) is 596 (inactive).
